Screens (PubChem)
MITF inh – MITF inhibitors, primary screen, biochemical, AlphaScreen, human. hit rate 0.91% among 650,000. AID 1259374, 2018. inhibition, % at 2.6 µM. Microphthalmia-associated transcription factor (Homo sapiens), O75030. AlphaScreen MITF homodimerization, bead proximity signal; in the data active = inhibition above about 50%;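 also: 0% = vehicle wells with protein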
FBW7 activator – FBW7 E3 ligase activators, primary screen, biochemical, AlphaScreen, human; normalized activity (activation), % at 26.1 µM; AID 1259310, 2017; AlphaScreen FBW7–phospho-cyclin E peptide binding, activator screen; F-box/WD repeat-containing protein 7 (Homo sapiens), Q969H0; hit rate 0.13% among 650,000; in the data active = normalized activity above about 1.9%;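 also: purified mutant Fbw7 with reduced substrate affinity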
TEAD-YAP inh – TEAD-YAP interaction inhibition, primary screen, TEAD-YAP interaction inhibitor project, luminescence, HEK-TIYL cells; TEAD-Gal4/YAP UAS-luciferase luminescence; inhibition, % at 9.12 µM; hit rate 1.4% among 640,000; in the data active = inhibition above about 32%;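 also: 0% = median of test compound wells and 100% = reference inhibitor wells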
GPR151 activ – activators of human GPR151, primary screen, cell-based, PathHunter beta-arrestin, luminescence. G-protein coupled receptor 151 (Homo sapiens), Q8TDV0. PathHunter beta-arrestin GPR151 cells. activation, % at 11.2 µM. hit rate 1% among 650,000; in the data active = activation above about 4.9%;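 also: 0% = median of compound wells and 100% = cells with positive control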
Target sequence (Q8TDV0 whole entry, looked up): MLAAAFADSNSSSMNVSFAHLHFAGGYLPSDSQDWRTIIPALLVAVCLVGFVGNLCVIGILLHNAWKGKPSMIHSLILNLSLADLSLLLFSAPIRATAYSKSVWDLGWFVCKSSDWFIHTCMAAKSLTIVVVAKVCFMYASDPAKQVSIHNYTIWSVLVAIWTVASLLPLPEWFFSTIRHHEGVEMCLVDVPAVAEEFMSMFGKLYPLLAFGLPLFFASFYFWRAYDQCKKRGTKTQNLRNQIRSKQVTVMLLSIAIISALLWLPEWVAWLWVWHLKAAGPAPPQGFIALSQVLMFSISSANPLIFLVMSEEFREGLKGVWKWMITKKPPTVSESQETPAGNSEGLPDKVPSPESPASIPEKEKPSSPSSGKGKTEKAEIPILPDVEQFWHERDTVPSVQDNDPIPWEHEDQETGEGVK
* = called active by the depositor; nt = no result shown. In the library only some 3.4% were active in any assay of this set; here they are far more common.

SMILES	MITF inh	FBW7 activator	TEAD-YAP inh	GPR151 activ
CS(=O)(=O)c1ccc2nc(NC(=O)C3=COCCO3)sc2c1	10	0	-13	-1
O=C(OCCOc1ccc(Br)cc1)c1cccnc1Cl	-6	0	4	1
Cc1nc(/N=C(\N)Nc2ccccc2)[nH]c(=O)c1C	12	2.2*	7	0
Cc1ccc(C(=O)Nc2cc(C(F)(F)F)ccc2Cl)cc1[N+](=O)[O-]	6	0	18	-1
CN1CCC(NCc2ccccc2C(F)(F)F)CC1	-5	0	4	0
CCCCNC(=O)CCCCCn1c(=O)[nH]c2cc(OC)c(OC)cc2c1=O	-9	0	2	0
COC(=O)COc1ccc(S(=O)(=O)Nc2ccc(C(N)=O)cc2)cc1C	-8	0	3	-1
COc1ccc(OCC(O)Cn2c3ccccc3c3ccccc32)cc1 (stereo not drawn)	-2	0	45*	1
O=C(CSc1ncnc2c1cnn2-c1ccc(Cl)cc1)N1CCc2ccccc21	11	0	10	-2
COC(=O)C1=C(C)N(CC(C)C)C(=O)/C1=C\c1ccc(C(=O)OC)cc1	-1	0	3	1
CNC(=O)c1c(NC(=O)c2cccc(C)c2)sc2c1CCC2	17	1	-32	0
COCCCNC(=O)c1c(NC(=O)Cc2coc3ccc(C)cc23)sc2c1CCCC2	9	0	48*	2
COc1ccc(/C=C2\SC(=Nc3ccccc3)NC2=O)c2ccccc12	10	0	63*	2
c1ccc(-n2cnc3c(NC4CC4)nc(Nc4cnccn4)nc32)cc1	2	0	51*	2
CN[C@@H]1[C@H](O[C@H]2[C@H](O[C@@H]3[C@@H](O)[C@H](O)[C@@H](N=C(N)N)[C@H](O)[C@H]3N=C(N)N)O[C@@H](C)[C@]2(O)C=O)O[C@@H](CO)[C@H](O)[C@H]1O	12	0	nt	-1
O=C(Nc1ccc(-c2ccn[nH]2)cc1)c1cccnc1	-4	0	79*	-10
COc1cccc(C=O)c1OS(=O)(=O)c1ccc(Cl)cc1	-5	0	11	1
N/C(=N\OC(=O)c1ccc(F)cc1)c1ccccn1	5	0	56*	-8
CC(=O)Nc1ccccc1NC(=O)Cc1ccc(C)cc1	-2	0	-3	0
CCOC(=O)c1sc2ncnc(Nc3ccc(C)cc3C)c2c1C	4	0	55*	0
CC(C)(C)c1ccc(-c2nc3ccccc3c(=O)[nH]2)cc1	-7	0	83*	-1
O=C1/C(=C\C=C/c2ccco2)C(C(F)(F)F)=NN1c1ccccc1	65*	0	5	-1
COc1ccc(CCNC(=O)CCn2c(SCC(=O)NCCC3=CCCCC3)nc3ccccc3c2=O)cc1OC	-9	0	4	0
O=[N+]([O-])c1ccc(N2N=C(c3ccccc3)CC2c2ccccc2O)cc1 (stereo not drawn)	1	3.5*	-10	0
COc1ccc(C(=O)COC(=O)CCC(=O)Nc2ccc(Cl)c(Cl)c2)cc1	-6	0	2	2
SMILES	MITF inh	FBW7 activator	TEAD-YAP inh	GPR151 activ
O=C(Nn1c(C2CCCCC2)nc2ccccc2c1=O)c1ccc([N+](=O)[O-])cc1Cl	-10	0	1	1
O=C(COC(=O)C1CCC(=O)N1)Nc1ccccc1 (stereo not drawn)	-8	0	6	0
COc1cccc(CC(=O)Nc2ccc3ccccc3c2)c1	-1	0	7	-2
CC(=O)NCC1CCC2(CCN(Cc3ccc4c(c3)CCCN4C)CC2)O1 (stereo not drawn)	7	0	55*	1
CN(Cc1ccccc1)C(=O)c1ccc(N2CC3CC(C2)c2cccc(=O)n2C3)c(NC(=O)c2ccc(F)cc2)c1 (stereo not drawn)	-4	0	-3	2
C[C@@H]1O[C@@H](OC[C@H]2OC(Oc3c(-c4ccc(O)c(O)c4)oc4cc(O)cc(O)c4c3=O)[C@H](O)[C@@H](O)[C@@H]2O)[C@H](O)[C@H](O)[C@H]1O (stereo partly drawn)	82*	0	7	0
CC(=O)Nc1ccc(S(=O)(=O)Oc2ccc(C=O)cc2)cc1	-3	0	0	-2
O=C(NCCCO)c1ccc2nc(-c3ccco3)c(-c3ccco3)nc2c1	83*	-1	10	0
O=c1[nH]c2ccccc2nc1/C=C(\O)C(F)F	14	0	4	0
CC(=O)Nc1ccc(C(=O)OCC(=O)Nc2ccc3c(c2)OCO3)cc1	2	0	3	1
CC(C)C(=O)/C(=C/c1ccc(Cl)cc1Cl)n1cncn1	8	0	73*	1
COc1ccc(C2(O)CSC3=C(C#N)C(c4cccc(Cl)c4)CC(=O)N32)cc1OC (stereo not drawn)	-6	0	-7	-1
CC1CC(c2ccccc2)CCS1 (stereo not drawn)	15	0	-6	0
CCOc1cc(S(=O)(=O)NCc2ccncc2)ccc1F	2	1	54*	0
COC(=O)C1=C(C(=O)OC)SC(=C2C(=S)C(C)(C)N(C)c3ccc(C)cc32)S1	52*	0	6	0
CCCCNC1CCN(c2nc(C)c3cc(C)ccc3n2)CC1	2	0	1	-1
COc1ccc2c(c1)oc1c(-c3ccncc3)c(C#N)c(N)c(C#N)c12	6	0	-2	0
CC1=CCC(C(=O)O)C(C(=O)Nc2ccc(-c3nc4ccc(C)cc4s3)cc2)C1 (stereo not drawn)	-12	0	59*	-3
CC(=O)N1CCc2cccc(NCc3ccc(Cl)cc3S(C)(=O)=O)c21	-2	0	-1	-2
O=S(=O)(c1ccc(F)c(F)c1)N1CCCc2ccccc21	18	1	10	1
c1ccc(-n2cnc3c(Nc4ccc5c(c4)OCO5)nc(Nc4ccc5ncccc5c4)nc32)cc1	-6	7.1*	12	0
COc1cc(C(=O)Nc2ccc(C)c(C)c2)cc(OC)c1OC	12	1	-1	0
FC(F)(F)c1ccc(Cn2cnc3c(NCc4cccnc4)nc(Nc4ccccc4)nc32)cc1	-8	0	5	-2
COc1cccc(C2=CC(c3cc(OC)ccc3OC)n3nnnc3N2)c1 (stereo not drawn)	10	0	50*	-2
COc1cccc(CN2CCC(C(=O)NC(C)C)CC2)c1	46	1	3	1
CCCCC[n+]1c(/C=C2\Sc3ccccc3N2CC)ccc2ccccc21	13	0	83*	3
CCOC(=O)c1c(N)n(-c2ccccc2OCC)c2nc3ccccc3nc12	6	0	-7	0
Cc1nc(C)n(-c2ccc(Nc3ncc(Br)c(-c4cnn(C)c4)n3)cc2)n1	8	0	77*	0
C[C@H]1CC[C@H]2C(=O)O[C@H](CO)CN2[C@@H]1c1ccc(Br)cc1	5	0	nt	-1
